IL1B secr inh: inhibitors of inflammasome signaling (IL-1 beta secretion); activity change, % at 57.5 µM; 360,000 tested, 4.7% active; THP-1 LPS/ATP IL-1B secretion, AlphaLISA, 16 h; hits give low values; in the data active means activity change below about -50%; inconclusive means mostly about -30% to -49%
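THP-1 cells pretreated 1 hr with compounds (up to 57.5 uM final), then stimulated with LPS (250 ng/mL final) plus ATP (1.25 mM final); secreted IL-1B measured by AlphaLISA after 16 hr, decreased signal indicating inhibition.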
HT1080-NT tox: kills 2HG-producing HT-1080-NT fibrosarcoma cells | HT-1080-NT fibrosarcoma viability, CellTiter-Glo ATP luminescence, 48 h | Potency, µM (series often up to 46.1 µM), inactives show top-dose activity, negative = less viability, most hits filed as cytotoxic | 360,000 tested, 1.6% active;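 further: NT is the 2HG producing partner of a matched IDH1 knockdown line; potency means the concentration at half of the fitted maximal effect; 0% = DMSO-treated cells and -100% = media-only wells without cells; nearly all actives have a fitted effect of over 55% in size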
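HT-1080-NT fibrosarcoma cells (2HG-overproducing), 750 cells/well in RPMI with 5% FBS, dosed after 2 h and incubated 48 h at 37C. CellTiter-Glo luminescence normalized to DMSO and no-cell wells; concentration-response curves fitted and classed.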
HT1080 IDH1KD tx: HT-1080 IDH1 knockdown cell toxicity (counter line). AID 686971. HT-1080 IDH1 knockdown viability, ATP luminescence, 48 h. 360,000 tested, 2% active. Potency, µM (top dose mostly 46.1 µM), for inactives: top-dose activity, negative = toxicity, actives largely listed as cytotoxic;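 further: potency means the concentration at half of the fitted maximal effect; 0% = DMSO wells and -100% = cell-free medium wells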
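Using the IDH1-knockdown HT-1080 line run in the same batch and compound series as the NT line, viability after 48 h at 37 °C was determined by CellTiter-Glo luminescence and expressed as % activity.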
DT40 TDP1 CPT: DT40-hTDP1 cell growth loss with CPT | chicken DT40 Tdp1-/-;hTDP1 cells + 20 nM CPT, ATP luminescence, 48 h | Potency, µM (top dose mostly 46.2 µM), without a hit: top-dose activity change, negative = growth inhibition, hits mostly inhibitors | 420,000 tested, 12% active; further: potency means the concentration at half of the fitted maximal effect; nearly all actives have a fitted effect of over 55% in size
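Cell growth measured by CellTiter-Glo luminescence after a minimum 48 h, 37 C compound exposure with 20 nM CPT in Tdp1-knockout DT40 cells stably expressing hTDP1, seeded 400/well; qHTS titration format.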
DT40 TDP1 no CPT: qHTS for Inhibitors of human tyrosyl-DNA phosphodiesterase 1 (TDP1): qHTS in cells in absence of CPT; AID 686978, 2013; DT40 Tdp1-/- hTDP1 cells, no CPT, ATP luminescence, 48 h; 420,000 tested, 15% active; Potency, µM (doses to about 46.2 µM), for inactives: at the top dose activity change, negative = growth inhibition, hits mostly inhibitors; further: potency means the concentration at half of the fitted maximal effect; nearly all actives have a fitted effect of over 55% in size
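A cellular qHTS used chicken DT40 cells lacking endogenous Tdp1 but carrying stably transfected human TDP1. Compounds were applied without camptothecin, and cell growth kinetics were judged by ATP-dependent luminescence after ≥48 hr.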
Starred values were filed as active, the others as inactive; [ ] = another dose, or the depositor's remark. An excerpt weighted towards active compounds, which were near 19% of everything screened. Unless noted, the call rests on the fitted dose curve; in most records, active means well fitted curve in the direction sought with a large enough effect; inconclusive means small, poorly fitted or top-dose-only effect, or another doubt; inactive means no such curve, though single readings can be large; an effect the other way counts as inactive or inconclusive. Unless noted, on the % scale 0 is the no-effect control and ±100 the full control effect.

`C[C@@H]1O[C@@H](OC[C@H]2O[C@@H](Oc3c(-c4ccc(O)c(O)c4)oc4cc(O)cc(O)c4c3=O)[C@H](O)[C@@H](O)[C@@H]2O)[C@H](O)[C@H](O)[C@H]1O` gave IL1B secr inh 12, HT1080-NT tox 11%, HT1080 IDH1KD tx 10%, DT40 TDP1 CPT 5% and DT40 TDP1 no CPT inconclusive.
Screening CC1(c2nnc(-c3cccc(Cl)c3)o2)CC(c2ccc(C#N)cc2)=NO1 (stereo not given) returned IL1B secr inh -10, HT1080-NT tox 18%, HT1080 IDH1KD tx 13%, DT40 TDP1 CPT inconclusive and DT40 TDP1 no CPT 18µM*.
O=C(NCc1cccnc1)C1CC(c2ccccc2Cl)=NO1 (stereo not given) was read as IL1B secr inh 23, HT1080-NT tox -22%, HT1080 IDH1KD tx -4%, DT40 TDP1 CPT inconclusive and DT40 TDP1 no CPT inconclusive.
`COc1ncc2nc(-c3ccc(Cl)cc3)c(=O)n(CCC#N)c2n1` gave DT40 TDP1 CPT 22% and DT40 TDP1 no CPT 2%.
For O=c1cnc2cncnc2n1Cc1ccc(F)cc1 the results were DT40 TDP1 CPT 4.1µM* and DT40 TDP1 no CPT 4.1µM*.
Cc1ccc(-c2nnc(NCc3ccccc3)c3ccccc23)cc1 was read as IL1B secr inh -84*, HT1080-NT tox -13%, HT1080 IDH1KD tx -11%, DT40 TDP1 CPT inconclusive and DT40 TDP1 no CPT inconclusive.
For CCC(C)c1ccc(NC(=O)NCCN2CCCCC2)cc1 (stereo not given) the results were IL1B secr inh -52*, HT1080-NT tox inconclusive, HT1080 IDH1KD tx inconclusive, DT40 TDP1 CPT inconclusive and DT40 TDP1 no CPT -25%.
For C=CCN1C(=O)C(CC(=O)NCC)SC1=Nc1ccccc1OC (stereo not given) the results were IL1B secr inh 12, HT1080-NT tox 3%, HT1080 IDH1KD tx 6%, DT40 TDP1 CPT 1% and DT40 TDP1 no CPT 2%.
Screening CCc1noc(C)c1C(=O)N1CCSC1=Nc1cccc(Cl)c1C returned IL1B secr inh -4, HT1080-NT tox -2%, HT1080 IDH1KD tx inconclusive, DT40 TDP1 CPT inconclusive and DT40 TDP1 no CPT 23µM*.
For OC(COCCOc1ccc(Br)cc1)CN1CCN(Cc2ccccc2)CC1 (stereo not given) the results were IL1B secr inh inconclusive, HT1080-NT tox -15%, HT1080 IDH1KD tx -16%, DT40 TDP1 CPT inconclusive and DT40 TDP1 no CPT 23µM*.
Cn1c(=O)[nH]c(=O)c2c1nc(Br)n2CC(O)COc1ccccc1 (stereo not given) was read as IL1B secr inh 9, HT1080-NT tox 2%, HT1080 IDH1KD tx 3%, DT40 TDP1 CPT -1% and DT40 TDP1 no CPT -18%.
For Nc1ccc2c(c1)C=C/C2=C\c1ccccc1 the results were DT40 TDP1 CPT 3% and DT40 TDP1 no CPT inconclusive.
For O=C(COC(=O)CCNS(=O)(=O)c1ccccc1)NC(=O)c1ccccc1 the results were IL1B secr inh 15, HT1080-NT tox 9%, HT1080 IDH1KD tx 4%, DT40 TDP1 CPT 0% and DT40 TDP1 no CPT -14%.
N#C/C(=C\c1ccc[nH]1)S(=O)(=O)c1ccccc1 was read as IL1B secr inh 7, HT1080-NT tox 8%, HT1080 IDH1KD tx -5%, DT40 TDP1 CPT -18% and DT40 TDP1 no CPT -2%.
For CCOC(=O)Cn1ncc2c3ccccc3n(CC(=O)OCC)c2c1=O the results were IL1B secr inh 0, HT1080-NT tox -8%, HT1080 IDH1KD tx -6%, DT40 TDP1 CPT -26% and DT40 TDP1 no CPT -5%.
For CCCn1c(CCC(=O)O)nc2cc(S(=O)(=O)N3CCCC3)ccc21 the results were IL1B secr inh -13, HT1080-NT tox 24%, HT1080 IDH1KD tx 24%, DT40 TDP1 CPT -20% and DT40 TDP1 no CPT 3%.
`CC(C)C(c1nnnn1Cc1ccccc1)N(CCCO)Cc1cc2cc3c(cc2[nH]c1=O)OCO3` (stereo not given) gave IL1B secr inh -60*, HT1080-NT tox -3%, HT1080 IDH1KD tx -2%, DT40 TDP1 CPT inconclusive and DT40 TDP1 no CPT 16µM*.
CCOc1ccccc1CNCc1c(C(=O)O)n(Cc2ccccc2)c2cc(OC)ccc12 was read as DT40 TDP1 CPT inconclusive and DT40 TDP1 no CPT 13µM*.
For CCn1c(SC)nnc1-c1c[nH]c2ccccc12 the results were IL1B secr inh 4, HT1080-NT tox -1%, HT1080 IDH1KD tx -3%, DT40 TDP1 CPT -18% and DT40 TDP1 no CPT -26%.
Screening CCNc1cc2n(c(=O)n1)CCc1cc(OC)c(OC)cc1-2 returned IL1B secr inh -12, HT1080-NT tox 0%, HT1080 IDH1KD tx 3%, DT40 TDP1 CPT 0% and DT40 TDP1 no CPT -17%.
For Cc1ccc2nc(-c3cccc(SC4CCCCC4)c3)c(NCc3ccccc3)n2c1 the results were IL1B secr inh -3, HT1080-NT tox inconclusive, HT1080 IDH1KD tx -22%, DT40 TDP1 CPT 26µM* and DT40 TDP1 no CPT 18µM*.
For Cc1c2cnn(CC(=O)O)c(=O)c2c(C)n1Cc1cccc(Cl)c1 the results were DT40 TDP1 CPT 14% and DT40 TDP1 no CPT -1%.
Screening O=C(c1ccc(-c2ccccc2Cl)o1)N1CCCCCCC1 returned IL1B secr inh inconclusive, HT1080-NT tox inconclusive, HT1080 IDH1KD tx inconclusive, DT40 TDP1 CPT inconclusive and DT40 TDP1 no CPT 23µM*.
Cc1ccc2[nH]c(=O)c3cc(C(=O)N(C)c4ccc(C)c(C)c4)sc3c2c1 was read as IL1B secr inh 37, HT1080-NT tox 6%, HT1080 IDH1KD tx 9%, DT40 TDP1 CPT 10µM* and DT40 TDP1 no CPT 10µM*.
C[C@H]1C(=O)N(C)CCN1C(=O)c1ccc(OC2CCN(CCc3ccccc3)CC2)cc1 was read as IL1B secr inh -7, HT1080-NT tox 10%, HT1080 IDH1KD tx 0%, DT40 TDP1 CPT 0% and DT40 TDP1 no CPT 0%.
`COc1ccc(N(CC(=O)N2CCc3ccccc32)S(=O)(=O)c2c(C)n[nH]c2C)cc1` gave IL1B secr inh -54*, HT1080-NT tox -1%, HT1080 IDH1KD tx -4%, DT40 TDP1 CPT -29% and DT40 TDP1 no CPT inconclusive.
For CC(=O)c1ccc(N2CCN(C(=O)c3cccs3)C(C)C2)c(F)c1 (stereo not given) the results were IL1B secr inh -13, HT1080-NT tox 5%, HT1080 IDH1KD tx 2%, DT40 TDP1 CPT inconclusive and DT40 TDP1 no CPT 21µM*.

Screening results (PubChem BioAssay)
